Test [1] in a line: optical density shifts of acrAB sulA E. coli – strain DRC41, OD650, 48 h, E. coli filamentation inducer project, primary screen (AID 1152).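 Also: E. coli MC1000 strain DRC41 lacking acrAB efflux pump and sulA.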 The following applies: higher = more signal, called active from +8 up or from −8 down.
The nature of test [2]: probe aLefty1 binding on compound microarray – biochemical, small-molecule microarray, 635/667 nm fluorescence, primary screen (AID 1153).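 Also: score merges spot fluorescence with signal-to-noise ratio from the scanned slide images.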 The following applies: higher = more signal.
The nature of test [3]: plasmodial surface anion channel blockers, osmotic lysis – cell-based, P. falciparum Indochina, OD700, 1 h, primary screen (AID 1154). To be noted: P. falciparum Indochina infected RBC osmotic lysis, higher = more signal, called active from +8 up or from −8 down.
Test [4] can be described thus: plasmodial surface anion channel blockers, osmotic lysis – cell-based, P. falciparum Indochina, OD700, 2 h, primary screen (AID 1155).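 Also: lysis reports solute entry through the parasite surface anion channel PSAC.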 The following applies: P. falciparum Indochina infected erythrocytes, higher = more signal, called active from +8 up or from −8 down.
Test [5] in a line: changes in parasitized red cell lysis, either direction – P. falciparum Indochina, OD700, 3 h, PSAC antagonist project, primary screen (AID 1156). The following applies: P. falciparum-infected erythrocytes, osmotic lysis, higher = more signal, called active from +8 up or from −8 down.
A short description of test [6]: plasmodial surface anion channel blockers, osmotic lysis – cell-based, P. falciparum Indochina, OD700, 18 h, primary screen (AID 1157). To be noted: P. falciparum Indochina infected erythrocytes, osmotic lysis OD700, 18 h; higher = more signal, called active from +8 up or from −8 down.
The nature of test [7]: S6 kinase pathway phospho-S6 level changes – cell-based, A549, cytoblot, luminescence, serum-stimulated, primary screen (AID 1158).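 Also: serum-stimulated A549 lung adenocarcinoma cells; signal is phosphorylated S6 detected by cytoblot immunostaining with HRP secondary.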 The following applies: 5 h, higher = more signal.
The target of test [8] is NADPH oxidase 2 (Homo sapiens) (UniProt P04839). The test can be described thus: compounds shifting NOX2 Amplex Red fluorescence – cell-based, HEK293-NOX2, PMA-stimulated, NOX inhibitor project, primary screen (AID 1159). Also: test concentration not given here. The following applies: 45 min, higher = more signal, called active from +8 up or from −8 down.
NADPH oxidase 2 (Homo sapiens), sequence (P04839 whole entry, looked up): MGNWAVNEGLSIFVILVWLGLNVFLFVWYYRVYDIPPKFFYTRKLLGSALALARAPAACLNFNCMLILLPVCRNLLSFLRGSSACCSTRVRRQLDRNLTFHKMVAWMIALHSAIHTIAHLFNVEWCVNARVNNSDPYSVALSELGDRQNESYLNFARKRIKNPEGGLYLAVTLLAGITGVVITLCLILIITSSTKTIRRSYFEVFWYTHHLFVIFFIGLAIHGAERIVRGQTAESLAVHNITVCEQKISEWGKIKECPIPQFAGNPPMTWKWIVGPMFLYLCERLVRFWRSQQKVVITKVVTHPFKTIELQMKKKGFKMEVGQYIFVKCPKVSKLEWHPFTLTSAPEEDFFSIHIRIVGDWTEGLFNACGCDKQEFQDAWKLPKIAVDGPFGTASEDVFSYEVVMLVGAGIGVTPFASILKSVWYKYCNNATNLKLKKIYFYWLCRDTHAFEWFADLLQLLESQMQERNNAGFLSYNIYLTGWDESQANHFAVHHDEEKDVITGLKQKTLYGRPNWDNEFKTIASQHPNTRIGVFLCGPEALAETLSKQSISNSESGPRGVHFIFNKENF
In test [9] the target is NADPH oxidase 4 (Homo sapiens) (UniProt Q9NPH5). The test can be described thus: compounds shifting NOX4 Amplex Red fluorescence – cell-based, HEK293-NOX4, tetracycline-induced, NOX inhibitor project, primary screen (AID 1160). To be noted: HEK293-NOX4, Amplex Red H2O2 fluorescence, 45 min; higher = more signal, called active from +8 up or from −8 down.
NADPH oxidase 4 (Homo sapiens), sequence (Q9NPH5 whole entry, looked up): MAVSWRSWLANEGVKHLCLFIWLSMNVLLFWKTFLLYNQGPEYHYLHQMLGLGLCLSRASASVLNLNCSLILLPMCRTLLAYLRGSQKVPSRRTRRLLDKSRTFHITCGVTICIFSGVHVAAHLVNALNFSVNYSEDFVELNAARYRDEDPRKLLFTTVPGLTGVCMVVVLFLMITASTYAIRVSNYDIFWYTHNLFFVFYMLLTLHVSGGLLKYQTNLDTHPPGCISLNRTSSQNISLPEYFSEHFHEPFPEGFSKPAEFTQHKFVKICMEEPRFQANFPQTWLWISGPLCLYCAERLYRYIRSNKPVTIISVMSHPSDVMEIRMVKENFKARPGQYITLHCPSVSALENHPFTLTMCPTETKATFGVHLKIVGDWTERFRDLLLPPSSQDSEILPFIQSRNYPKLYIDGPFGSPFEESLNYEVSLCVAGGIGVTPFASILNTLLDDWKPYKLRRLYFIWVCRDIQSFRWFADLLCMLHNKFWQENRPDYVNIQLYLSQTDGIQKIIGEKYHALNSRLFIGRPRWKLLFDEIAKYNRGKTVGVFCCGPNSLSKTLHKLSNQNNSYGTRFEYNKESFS
For test [10], the target named is NADPH oxidase 5 (Homo sapiens) (UniProt Q96PH1). The test can be described thus: compounds shifting NOX5 Amplex Red fluorescence – cell-based, HEK293-NOX5, NOX inhibitor project, primary screen (AID 1161). To be noted: HEK293-NOX5, ionomycin, 45 min, higher = more signal.
NADPH oxidase 5 (Homo sapiens), sequence (Q96PH1 whole entry, looked up): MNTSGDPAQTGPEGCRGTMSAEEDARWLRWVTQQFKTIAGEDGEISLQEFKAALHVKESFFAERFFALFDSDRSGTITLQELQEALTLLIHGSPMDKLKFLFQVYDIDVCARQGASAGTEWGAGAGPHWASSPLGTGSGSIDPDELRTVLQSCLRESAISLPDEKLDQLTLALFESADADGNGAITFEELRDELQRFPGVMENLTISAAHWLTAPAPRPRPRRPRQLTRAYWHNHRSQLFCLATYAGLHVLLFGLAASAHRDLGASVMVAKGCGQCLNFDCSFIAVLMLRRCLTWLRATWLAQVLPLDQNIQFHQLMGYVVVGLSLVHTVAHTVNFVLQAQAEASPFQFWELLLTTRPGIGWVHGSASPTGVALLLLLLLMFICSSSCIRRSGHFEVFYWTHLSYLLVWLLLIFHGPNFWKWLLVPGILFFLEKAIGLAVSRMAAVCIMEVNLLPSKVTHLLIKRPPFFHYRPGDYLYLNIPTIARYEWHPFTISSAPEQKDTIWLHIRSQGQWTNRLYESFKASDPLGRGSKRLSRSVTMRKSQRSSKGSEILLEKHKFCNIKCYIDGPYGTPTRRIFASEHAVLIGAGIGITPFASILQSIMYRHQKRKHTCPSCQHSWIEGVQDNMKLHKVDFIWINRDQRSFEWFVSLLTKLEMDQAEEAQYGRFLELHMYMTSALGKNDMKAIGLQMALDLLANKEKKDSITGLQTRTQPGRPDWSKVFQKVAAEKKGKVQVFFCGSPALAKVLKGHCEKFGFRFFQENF
A short description of test [11]: compound effects on lung adenocarcinoma cell viability – A549, calcein-AM fluorescence, 48 h, basal, profiling panel (AID 1162). Also: test concentration not given here. The following applies: higher = more signal.
Test [12] can be described thus: compound effects on differentiated 3T3-L1 adipocyte viability – cell-based, 3T3-L1 adipocytes, calcein-AM fluorescence, 48 h, basal, profiling panel (AID 1163). Also: test concentration not given here. The following applies: 3T3-L1 adipocytes viability, higher = more signal.
A short description of test [13]: compound effects on hepatocellular carcinoma cell viability – HepG2, calcein-AM fluorescence, 48 h, basal, profiling panel (AID 1164). Also: test concentration not given here. The following applies: higher = more signal.
Test [14] can be described thus: compound effects on multiple myeloma cell viability – MM1S, calcein-AM fluorescence, 48 h, basal, profiling panel (AID 1165).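 Also: viability of MM1S multiple myeloma cells under basal unstimulated conditions; test concentration not given here.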 The following applies: higher = more signal.
A short description of test [15]: calcein-AM signal in unstimulated myeloma cells – cell-based, calcein-AM fluorescence, 48 h, PK04 Diversity Set, profiling panel (AID 1166).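 Also: cells grown under basal conditions without added stimulus; test concentration not given here.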 The following applies: RPMI8226 myeloma viability, higher = more signal.
A short description of test [16]: JC-1 mitochondrial signal, unstimulated HepG2 cells – cell-based, JC-1 fluorescence, 24 h, 100 nL compound, profiling panel (AID 1167). Also: test concentration not given here. To be noted: HepG2 mitochondrial potential, higher = more signal.
A short description of test [17]: JC-1 mitochondrial signal, unstimulated adipocytes – cell-based, JC-1 fluorescence, 3T3-L1 adipocytes, 24 h, 100 nL compound, profiling panel (AID 1168). Also: test concentration not given here. The following applies: JC-1 mitochondrial fluorescence, higher = more signal, called active from +8 up or from −8 down.
Test [18] in a line: JC-1 mitochondrial signal, unstimulated myeloma cells – cell-based, JC-1 fluorescence, RPMI8226, 24 h, 100 nL compound, profiling panel (AID 1169). Also: test concentration not given here. The following applies: JC-1 mitochondrial potential fluorescence, higher = more signal.
A short description of test [19]: JC-1 mitochondrial signal, unstimulated MM1S myeloma – cell-based, JC-1 fluorescence, 24 h, 100 nL compound, profiling panel (AID 1170). Also: test concentration not given here. The following applies: MM1S mitochondrial potential, higher = more signal.
Test [20] can be described thus: resazurin metabolic signal in A549 cells – cell-based, resazurin fluorescence, 24 h, PK04 Diversity Set, profiling panel (AID 1171). Also: test concentration not given here. The following applies: A549 viability, higher = more signal, called active from +8 up or from −8 down.

Activity calls are given as the source filed them.

`[N-]=[N+]=NCc1ccccc1[C@@H]1OC(c2ccc(OCCCO)cc2)=N[C@]1(Cc1ccccc1N=[N+]=[N-])C(=O)NCCN1CCOCC1`: the z-score in test [1] was -0.04 (inactive); in [3], 16.5 (active); in test [4], 2.41 (inactive); in [5], 1.46 (inactive); in test [6], 1.45 (inactive); in [7] it was -0.417. For the same compound, the z-score is -2.49 (inactive) in [8]; -0.406 (inactive) in test [9]; -1 in [10]; 0.0239 in [11]; 0.727 in test [12]; 0.695 in test [13]. The z-score in test [14] is -1.17; in [15], -1.09; in test [16], 0.988; in test [17], 0.564 (inactive); in test [18], -0.96; in [19] it was -0.212. Also, the z-score in test [20] is 0.162 (inactive). Besides, the composite z-score in test [2] stood at 0.254.

As to `C=C(CCCC)C(=O)CC[C@H](OC(C)=O)c1ccc(OCCO)cc1`, the z-score in [1] was 2.2 (inactive); in [3], 11.3 (active); in [4], 0.316 (inactive); in test [5] it was 1.61 (inactive); in test [6], -0.623 (inactive); in test [7], 2. Also, the z-score in test [8] is -3.16 (inactive); in [9] it was -1.5 (inactive); in test [10], -3.11; in [11] it was 0.95; in test [12], 3.04; in test [13] it was -0.0781. For the same compound, the z-score was -2.86 in test [14]; -3.54 in test [15]; 0.764 in [16]; -0.387 (inactive) in test [17]; -0.248 in [18]; -1.39 in test [19]. Further, the z-score in test [20] was 0.697 (inactive). The composite z-score in test [2] is -0.316.

Consider `C=CCOC(=O)[C@H]1[C@@H]2C(=O)O[C@@H](c3ccccc3)[C@@H](c3ccccc3)N2[C@@H](c2ccc(OCCOC(=O)[C@H]3C[C@H]4C(=O)N[C@@H](CCCCNC(C)=O)C(=O)N4[C@H]3c3cccc(OCCO)c3)cc2)[C@]12C(=O)Nc1ccc(I)cc12`, for which the z-score in [1] was 0.831 (inactive); in test [3], 1.81 (inactive); in test [4], -0.285 (inactive); in test [5], 1.31 (inactive); in [6] it was -1.61 (inactive); in [7] it was 0.112. For the same compound, the z-score in [8] was -0.224 (inactive); in test [9], 0.68 (inactive); in test [10] it was -0.174; in test [11], 0.0973; in test [12], 1.5; in [13], -0.621. Further, the z-score in [14] is 0.035; in test [15], -0.665; in test [16] it was -1.91; in test [17], 0.622 (inactive); in test [18], -0.676; in test [19], -0.519. In test [20], the z-score was -0.342 (inactive). The same compound yielded a composite z-score in test [2] of -0.625.

`O=C(NCCN1CCOCC1)[C@@H]1c2ccccc2C(=O)N(Cc2ccccc2)[C@H]1c1ccc(CO)cc1`: the z-score in test [1] is 0.347 (inactive); in test [3] it was 1.23 (inactive); in [4], -0.222 (inactive); in test [5], 0.766 (inactive); in [6] it was -0.0161 (inactive); in [7] it was -0.214. The z-score was -1.71 (inactive) in [8]; -0.652 (inactive) in test [9]; -2.89 in test [10]; 0.178 in test [11]; -0.323 in [12]; 0.225 in test [13]. Further, the z-score is -0.593 in test [14]; 0.137 in test [15]; 2.07 in test [16]; 0.422 (inactive) in test [17]; -0.78 in test [18]; -0.218 in test [19]. Moreover, the z-score in test [20] is 1.59 (inactive). The composite z-score in test [2] is -0.101.

On to `C=CCNC(=O)[C@H]1[C@@H]2C(=O)O[C@@H](c3ccccc3)[C@@H](c3ccccc3)N2[C@@H](c2ccc(O)cc2)[C@]12C(=O)N(C(=O)OCCOC)c1ccc(C#CCC(C(=O)OC)C(=O)OC)cc12`, for which the z-score in test [1] was -0.275 (inactive); in [3] it was 5.56 (inactive); in test [4], 1.27 (inactive); in test [5] it was -4.17 (inactive); in test [6] it was 0.516 (inactive); in test [7], -0.016. Moreover, the z-score in [8] is 1.95 (inactive); in [9], 1.14 (inactive); in [10], 1.52; in test [11], 1.1; in [12], -0.206; in [13], -0.615. Also, the z-score in test [14] was -2.93; in [15] it was -4.49; in [16], -1.26; in [17], 0.448 (inactive); in test [18], -1.34; in test [19], -1.83. For the same compound, the z-score in test [20] was 0.979 (inactive). This compound gave a composite z-score in test [2] of 0.139.

The values above are taken from PubChem BioAssay.
